# Test results from the supplement of paper PMC12067093, “Discovery and optimisation of a covalent ligand for TRIM25 and its application to targeted protein ubiquitination” (Chemical Science, 2025).
# Targets with the largest changes are over-represented here; the source holds about 21,000 in all.
# Compound: CC1Cc2ccccc2N1C(=O)C1CCCN(C1)C(=O)CCl (mixture of isomers) [TRIM25 ligand 11 (diastereomer mixture)]
# Assay: probe-labelled cysteine peptide fold change vs DMSO (competition) (log2 fold change); higher = less target engagement (more negative = stronger competition)
# Conditions: THP-1, incubation time: 4 h
# 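Note: competitive chemoproteomic profiling in live THP-1 cells with an iodoacetamide desthiobiotin (IA-DTB) probe, comparing probe-labelled peptide intensities in compound-treated cells against DMSO-treated controls.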
# Sequence of UniProt P35249 (P35249 whole entry, looked up): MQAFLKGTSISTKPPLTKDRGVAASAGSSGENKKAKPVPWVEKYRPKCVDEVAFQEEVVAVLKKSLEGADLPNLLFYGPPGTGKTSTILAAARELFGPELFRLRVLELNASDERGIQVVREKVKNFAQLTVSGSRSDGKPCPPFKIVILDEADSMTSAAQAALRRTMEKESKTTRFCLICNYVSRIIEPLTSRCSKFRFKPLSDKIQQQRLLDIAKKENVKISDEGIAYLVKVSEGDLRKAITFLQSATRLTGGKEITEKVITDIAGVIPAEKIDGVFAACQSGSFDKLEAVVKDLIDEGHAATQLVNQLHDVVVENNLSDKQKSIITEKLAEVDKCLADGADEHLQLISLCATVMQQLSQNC
# Sequence of UniProt Q9P258 (Q9P258 whole entry, looked up): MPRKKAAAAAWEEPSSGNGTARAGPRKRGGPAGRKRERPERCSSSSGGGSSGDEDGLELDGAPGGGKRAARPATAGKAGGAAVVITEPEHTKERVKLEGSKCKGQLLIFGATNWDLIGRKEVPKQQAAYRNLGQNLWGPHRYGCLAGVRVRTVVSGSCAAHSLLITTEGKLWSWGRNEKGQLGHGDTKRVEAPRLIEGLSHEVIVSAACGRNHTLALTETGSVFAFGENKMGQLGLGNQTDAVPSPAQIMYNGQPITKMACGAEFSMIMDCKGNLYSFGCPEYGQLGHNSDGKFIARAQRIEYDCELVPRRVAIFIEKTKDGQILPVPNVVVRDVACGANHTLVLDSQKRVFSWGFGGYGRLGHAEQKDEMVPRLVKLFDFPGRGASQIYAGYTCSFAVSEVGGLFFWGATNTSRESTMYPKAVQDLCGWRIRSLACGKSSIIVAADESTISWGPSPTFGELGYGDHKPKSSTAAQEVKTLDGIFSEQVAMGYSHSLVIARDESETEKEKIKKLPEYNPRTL
# Sequence of UniProt P62834 (P62834 whole entry, looked up): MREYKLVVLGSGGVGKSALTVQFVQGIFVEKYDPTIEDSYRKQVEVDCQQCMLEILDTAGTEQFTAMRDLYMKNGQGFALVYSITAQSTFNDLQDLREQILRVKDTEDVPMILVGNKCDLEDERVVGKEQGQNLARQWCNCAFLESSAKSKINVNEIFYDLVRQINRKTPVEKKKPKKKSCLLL
# Sequence of UniProt P49792 (P49792 whole entry, looked up): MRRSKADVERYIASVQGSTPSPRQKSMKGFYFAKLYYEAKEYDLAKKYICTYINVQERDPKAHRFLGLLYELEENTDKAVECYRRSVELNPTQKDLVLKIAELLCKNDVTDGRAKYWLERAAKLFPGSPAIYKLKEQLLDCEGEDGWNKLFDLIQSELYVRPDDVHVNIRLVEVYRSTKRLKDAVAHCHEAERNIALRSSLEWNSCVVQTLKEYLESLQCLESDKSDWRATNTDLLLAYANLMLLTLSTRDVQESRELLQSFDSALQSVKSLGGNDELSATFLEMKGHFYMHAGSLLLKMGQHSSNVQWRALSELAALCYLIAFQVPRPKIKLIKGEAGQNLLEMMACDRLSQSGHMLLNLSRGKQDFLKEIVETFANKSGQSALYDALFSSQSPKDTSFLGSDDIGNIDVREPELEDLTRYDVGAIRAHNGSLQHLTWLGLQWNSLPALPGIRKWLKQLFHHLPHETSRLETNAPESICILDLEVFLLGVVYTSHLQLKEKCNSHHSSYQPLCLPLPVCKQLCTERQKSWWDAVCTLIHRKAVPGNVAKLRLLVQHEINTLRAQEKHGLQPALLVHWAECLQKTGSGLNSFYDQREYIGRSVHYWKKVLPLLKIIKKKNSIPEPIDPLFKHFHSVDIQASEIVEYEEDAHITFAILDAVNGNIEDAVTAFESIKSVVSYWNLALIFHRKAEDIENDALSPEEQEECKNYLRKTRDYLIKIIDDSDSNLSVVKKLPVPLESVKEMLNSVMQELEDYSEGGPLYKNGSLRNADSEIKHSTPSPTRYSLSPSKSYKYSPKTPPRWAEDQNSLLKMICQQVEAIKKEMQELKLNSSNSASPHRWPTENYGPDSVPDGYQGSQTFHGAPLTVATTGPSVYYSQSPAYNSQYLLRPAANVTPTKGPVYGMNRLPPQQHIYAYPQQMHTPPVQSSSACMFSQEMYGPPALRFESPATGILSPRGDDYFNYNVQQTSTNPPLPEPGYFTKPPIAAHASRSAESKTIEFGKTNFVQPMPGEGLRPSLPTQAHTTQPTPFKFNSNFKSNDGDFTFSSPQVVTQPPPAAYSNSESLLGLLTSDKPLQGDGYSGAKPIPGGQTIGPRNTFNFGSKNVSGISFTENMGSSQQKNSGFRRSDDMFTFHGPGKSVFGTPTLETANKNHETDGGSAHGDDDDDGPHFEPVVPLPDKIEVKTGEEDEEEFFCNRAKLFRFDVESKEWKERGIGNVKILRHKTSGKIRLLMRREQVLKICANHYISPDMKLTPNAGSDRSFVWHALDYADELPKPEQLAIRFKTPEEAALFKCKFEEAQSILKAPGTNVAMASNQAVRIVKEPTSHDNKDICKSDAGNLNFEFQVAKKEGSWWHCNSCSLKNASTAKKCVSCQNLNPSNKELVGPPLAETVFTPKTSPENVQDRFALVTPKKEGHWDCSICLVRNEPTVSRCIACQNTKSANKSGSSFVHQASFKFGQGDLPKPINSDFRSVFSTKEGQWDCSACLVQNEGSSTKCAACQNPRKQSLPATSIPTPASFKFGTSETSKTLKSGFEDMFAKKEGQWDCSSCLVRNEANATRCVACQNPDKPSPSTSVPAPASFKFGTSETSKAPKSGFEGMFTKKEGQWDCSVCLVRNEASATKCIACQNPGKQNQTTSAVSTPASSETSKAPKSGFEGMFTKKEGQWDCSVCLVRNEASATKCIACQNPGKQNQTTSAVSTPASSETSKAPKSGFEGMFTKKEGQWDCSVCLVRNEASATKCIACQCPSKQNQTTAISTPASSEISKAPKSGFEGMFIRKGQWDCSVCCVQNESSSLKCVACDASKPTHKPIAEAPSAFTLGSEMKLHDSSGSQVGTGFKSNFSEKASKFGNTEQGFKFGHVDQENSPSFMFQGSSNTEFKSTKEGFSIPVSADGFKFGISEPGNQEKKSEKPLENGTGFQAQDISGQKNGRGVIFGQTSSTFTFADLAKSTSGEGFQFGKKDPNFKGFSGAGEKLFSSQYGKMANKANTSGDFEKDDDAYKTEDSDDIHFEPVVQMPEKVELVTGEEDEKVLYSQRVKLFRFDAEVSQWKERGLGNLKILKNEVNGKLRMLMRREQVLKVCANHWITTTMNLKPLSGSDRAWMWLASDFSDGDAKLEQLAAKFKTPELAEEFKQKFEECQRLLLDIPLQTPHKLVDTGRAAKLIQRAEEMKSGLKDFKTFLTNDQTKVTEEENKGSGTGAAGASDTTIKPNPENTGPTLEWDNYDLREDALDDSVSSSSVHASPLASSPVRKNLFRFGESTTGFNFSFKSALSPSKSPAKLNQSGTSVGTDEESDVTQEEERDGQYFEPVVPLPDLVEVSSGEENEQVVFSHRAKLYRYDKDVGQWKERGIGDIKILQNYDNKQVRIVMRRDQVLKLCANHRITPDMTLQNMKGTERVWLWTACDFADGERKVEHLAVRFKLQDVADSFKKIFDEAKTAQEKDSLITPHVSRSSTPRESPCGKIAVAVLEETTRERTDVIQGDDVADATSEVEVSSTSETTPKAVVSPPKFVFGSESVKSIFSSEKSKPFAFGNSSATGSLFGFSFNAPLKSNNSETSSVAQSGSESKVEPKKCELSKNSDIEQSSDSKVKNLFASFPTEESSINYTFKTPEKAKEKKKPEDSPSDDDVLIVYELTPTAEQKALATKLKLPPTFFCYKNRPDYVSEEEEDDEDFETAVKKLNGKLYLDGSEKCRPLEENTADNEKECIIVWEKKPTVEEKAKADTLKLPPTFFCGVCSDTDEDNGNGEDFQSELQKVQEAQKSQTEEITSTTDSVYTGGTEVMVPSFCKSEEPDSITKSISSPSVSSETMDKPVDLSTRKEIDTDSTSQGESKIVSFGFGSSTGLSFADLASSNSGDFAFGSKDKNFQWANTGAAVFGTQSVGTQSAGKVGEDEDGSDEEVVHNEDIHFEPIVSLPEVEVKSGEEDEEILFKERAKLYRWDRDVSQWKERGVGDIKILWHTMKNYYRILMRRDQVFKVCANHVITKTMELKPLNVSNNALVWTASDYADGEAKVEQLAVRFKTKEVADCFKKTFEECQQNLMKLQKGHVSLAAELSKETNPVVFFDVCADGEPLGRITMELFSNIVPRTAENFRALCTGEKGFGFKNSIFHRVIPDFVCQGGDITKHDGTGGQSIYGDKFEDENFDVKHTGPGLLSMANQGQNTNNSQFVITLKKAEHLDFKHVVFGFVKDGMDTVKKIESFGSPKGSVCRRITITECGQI
# Sequence of UniProt Q9NW64 (Q9NW64 whole entry, looked up): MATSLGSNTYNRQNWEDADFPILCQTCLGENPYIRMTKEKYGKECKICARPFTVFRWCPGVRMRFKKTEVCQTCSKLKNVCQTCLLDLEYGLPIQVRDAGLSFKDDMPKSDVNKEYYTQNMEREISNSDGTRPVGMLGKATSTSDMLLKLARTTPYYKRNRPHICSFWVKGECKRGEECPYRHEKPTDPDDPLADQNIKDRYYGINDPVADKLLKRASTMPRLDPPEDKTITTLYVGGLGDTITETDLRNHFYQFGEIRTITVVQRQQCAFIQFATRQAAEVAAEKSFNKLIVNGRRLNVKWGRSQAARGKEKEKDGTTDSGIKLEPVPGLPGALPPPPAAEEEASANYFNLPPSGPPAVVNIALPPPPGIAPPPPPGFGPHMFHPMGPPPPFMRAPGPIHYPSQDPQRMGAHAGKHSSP
# Sequence of UniProt Q15008 (Q15008 whole entry, looked up): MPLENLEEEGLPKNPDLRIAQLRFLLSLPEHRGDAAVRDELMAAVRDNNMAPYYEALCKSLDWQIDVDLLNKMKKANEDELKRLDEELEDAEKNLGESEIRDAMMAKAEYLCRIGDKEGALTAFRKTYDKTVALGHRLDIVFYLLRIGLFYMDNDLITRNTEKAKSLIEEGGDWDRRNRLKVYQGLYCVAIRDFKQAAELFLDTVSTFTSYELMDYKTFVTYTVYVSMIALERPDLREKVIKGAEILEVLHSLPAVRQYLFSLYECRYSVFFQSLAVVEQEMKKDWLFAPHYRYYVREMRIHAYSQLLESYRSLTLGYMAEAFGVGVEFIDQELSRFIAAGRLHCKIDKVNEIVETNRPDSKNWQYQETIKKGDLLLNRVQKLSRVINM
target,measurement,setting,value
PSME1_Q06323_101_KKGEDEDKGPPCGPVNCNEK (UniProt Q06323),probe-labelled cysteine peptide fold change,10 µM,-0.56
same,probe-labelled cysteine peptide fold change,50 µM,-0.596
RANBP3_Q9H6Z4_406_VEVITGEEAESNVLQMQCK (UniProt Q9H6Z4),probe-labelled cysteine peptide fold change,10 µM,0.0311
same,probe-labelled cysteine peptide fold change,50 µM,0.26
RBM22_Q9NW64_74_TEVCQTCSK (UniProt Q9NW64),probe-labelled cysteine peptide fold change,10 µM,-0.0386
same,probe-labelled cysteine peptide fold change,50 µM,-0.0803
RABEP1_Q15276_350_IPVVCALTQEESSAQLSNEEEHLDSTR (UniProt Q15276),probe-labelled cysteine peptide fold change,10 µM,-0.0072
same,probe-labelled cysteine peptide fold change,50 µM,-0.0899
RAD21_O60216_35_AHVFECNLESSVESIISPK (UniProt O60216),probe-labelled cysteine peptide fold change,10 µM,0.0257
same,probe-labelled cysteine peptide fold change,50 µM,0.111
RGMB_Q6NW40_226_ITIIFKAHHECTDQK (UniProt Q6NW40),probe-labelled cysteine peptide fold change,10 µM,-0.5
same,probe-labelled cysteine peptide fold change,50 µM,-0.619
RAI1_Q7Z5J4_899_APLICTK (UniProt Q7Z5J4),probe-labelled cysteine peptide fold change,10 µM,-0.024
same,probe-labelled cysteine peptide fold change,50 µM,-0.376
RPL30_P62888_52_LVILANNCPALR (UniProt P62888),probe-labelled cysteine peptide fold change,10 µM,0.0216
same,probe-labelled cysteine peptide fold change,50 µM,0.142
RASAL3_Q86YV0_447_LCGALEPALPAQAK (UniProt Q86YV0),probe-labelled cysteine peptide fold change,10 µM,0.119
same,probe-labelled cysteine peptide fold change,50 µM,0.0549
PSMD6_Q15008_188_VYQGLYCVAIR (UniProt Q15008),probe-labelled cysteine peptide fold change,10 µM,-0.0246
same,probe-labelled cysteine peptide fold change,50 µM,0.231
PTPN12_Q05209_343_SCLVEGDAK (UniProt Q05209),probe-labelled cysteine peptide fold change,10 µM,0.155
same,probe-labelled cysteine peptide fold change,50 µM,-0.0495
RBM4B_Q9BQ04_31_VLECDIIK<|>RBM4_Q9BWF3_31_VLECDIIK (UniProt Q9BWF3+Q9BQ04),probe-labelled cysteine peptide fold change,10 µM,-0.00323
same,probe-labelled cysteine peptide fold change,50 µM,-0.0431
RANBP3_Q9H6Z4_249_NESSNASEEEACEK (UniProt Q9H6Z4),probe-labelled cysteine peptide fold change,10 µM,0.387
same,probe-labelled cysteine peptide fold change,50 µM,-0.572
RHOG_P84095_105_WHPEVCHHCPDVPILLVGTKK (UniProt P84095),probe-labelled cysteine peptide fold change,10 µM,-0.292
same,probe-labelled cysteine peptide fold change,50 µM,-0.278
RNPEP_Q9H4A4_85_LDSHPCLEVTAAALR (UniProt Q9H4A4),probe-labelled cysteine peptide fold change,10 µM,0.0713
same,probe-labelled cysteine peptide fold change,50 µM,-0.0588
RFC4_P35249_180_FCLICNYVSR (UniProt P35249),probe-labelled cysteine peptide fold change,10 µM,-0.16
same,probe-labelled cysteine peptide fold change,50 µM,-0.0464
RABGEF1_Q9UJ41_359_RDLSIEEQSECAQDFYHNVAER (UniProt Q9UJ41),probe-labelled cysteine peptide fold change,10 µM,0.648
same,probe-labelled cysteine peptide fold change,50 µM,-0.0585
RABL6_Q3YEC7_172_VPTHVPVCVLGNYR (UniProt Q3YEC7),probe-labelled cysteine peptide fold change,10 µM,0.0329
same,probe-labelled cysteine peptide fold change,50 µM,0.101
RCC2_Q9P258_280_GNLYSFGCPEYGQLGHNSDGK (UniProt Q9P258),probe-labelled cysteine peptide fold change,10 µM,0.288
same,probe-labelled cysteine peptide fold change,50 µM,-0.207
RAP1A_P62834_118_DTEDVPMILVGNKCDLEDERVVGK (UniProt P62834),probe-labelled cysteine peptide fold change,10 µM,-0.603
same,probe-labelled cysteine peptide fold change,50 µM,-0.364
RAB3GAP1_Q15042_873_FVSCLLEQPEVLVTGAGR (UniProt Q15042),probe-labelled cysteine peptide fold change,10 µM,0.274
same,probe-labelled cysteine peptide fold change,50 µM,0.33
RANBP2_P49792_3221_ITITECGQI (UniProt P49792),probe-labelled cysteine peptide fold change,10 µM,-0.127
same,probe-labelled cysteine peptide fold change,50 µM,0.249
RAB3GAP1_Q15042_783_HLLPCVIHAAVLK (UniProt Q15042),probe-labelled cysteine peptide fold change,10 µM,-0.107
same,probe-labelled cysteine peptide fold change,50 µM,-0.00935
RNF14_Q9UBS8_350_LTYHGVSPCK (UniProt Q9UBS8),probe-labelled cysteine peptide fold change,10 µM,0.114
same,probe-labelled cysteine peptide fold change,50 µM,0.116
